Compound activity: PubChem, National Center for Advancing Translational Sciences (NCATS)
The list is not random: actives were taken first. Their share in the collection is about 3%.
GALK inh: inhibitors of human galactokinase | P51570 | Purified GALK, Kinase-Glo residual ATP luminescence | Potency, µM (titrated, usually from 57.5 µM), actives largely listed as inhibitors | hit rate 0.007% among 270,000
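Galactose (100 uM) and ATP (35 uM) were turned over by 5 nM GALK for 1 h at RT. Kinase-Glo Plus then converted the remaining ATP into a luminescent signal.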
A549 tox-1: A549 cytotoxicity, counter-screen for Nrf2 inhibitors. A549 ARE-Fluc cells, CellTiter-Fluor viability, 18-24 h. hit rate 0.16% among 390,000. Potency, µM (series often up to 46 µM), most hits filed as inhibitors
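Cytotoxicity counterscreen: CellTiter-Fluor fluorescence was measured in A549 ARE_Fluc cells after 18-24 h of compound exposure in a concentration series. The subsequent BugLite luminescent read reports ARE-luciferase activity.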
Nrf2 ARE act: activates Nrf2 signaling. AREc32 ARE-luciferase reporter (MCF7-derived line), luminescence, 24 h. Potency, µM (titrated, usually from 46.1 µM), most hits filed as activators. hit rate 0.31% among 410,000; further: nearly all actives have a fitted effect of over 65% in size
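AREc32 cells carrying an ARE-driven firefly luciferase, 1000 cells/well in OPTI-MEM with 5% FBS, dosed after overnight attachment and incubated 24 hr at 37 deg C. Steady-Glo luminescence read after 30 min at RT.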
Nrf2 inh: blocks Nrf2 signaling; hit rate 2.1% among 360,000; Potency, µM (highest dose often 46 µM), most hits filed as inhibitors; A549 ARE-Fluc reporter, luciferase luminescence, 18-24 h; AID 504444; further: nearly all actives have a fitted effect of over 60% in size
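Two sequential reads on A549 ARE_Fluc cells exposed to compound for 18-24 h: a CellTiter-Fluor fluorescence read for viability, then a luciferase luminescence read for Nrf2/ARE activity.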
TrxR1 substrate: is turned over as a substrate by rat TrxR1; Potency, µM (doses to about 114 µM); O89049; purified TrxR1 substrate turnover, NADPH consumption readout; hit rate 0.01% among 390,000; further: nearly all actives have a fitted effect of over 50% in size
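Rat TrxR1, dispensed at 90 nM, was prereduced with 400 uM NADPH (final) for 5 min at ~22 deg C, then incubated with compound 15 min before 400 uM selenite. A first-read NADPH fluorescence drop versus no-compound background flagged substrates.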
rTrxR1 inhibitor: inhibitors of rat thioredoxin reductase 1 | recombinant rTrxR1, NADPH fluorescence consumption, selenite substrate | Potency, µM (titrated, usually from 114 µM), hits mostly inhibitors | hit rate 1% among 390,000 | AID 588453; further: nearly all actives have a fitted effect of over 65% in size
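Rat TrxR1 (90 nM in the dispensed reagent) was pre-reduced with 400 uM NADPH for 5 min at room temperature, then incubated with compound for 15 min. After 400 uM selenite was added, NADPH fluorescence (Ex 340/Em 450 nm) was followed for 8 min.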
FLuc enzyme inh: counter-screen for Nrf2 inhibitors: firefly luciferase enzyme inhibition | hit rate 4% among 1,400 | purified firefly luciferase, luminescence inhibition | shares compounds with Nrf2 inh | Potency, µM (series often up to 57.5 µM), hits mostly inhibitors; further: nearly all actives have a fitted effect of over 65% in size
Target sequence (P08659 whole entry, looked up): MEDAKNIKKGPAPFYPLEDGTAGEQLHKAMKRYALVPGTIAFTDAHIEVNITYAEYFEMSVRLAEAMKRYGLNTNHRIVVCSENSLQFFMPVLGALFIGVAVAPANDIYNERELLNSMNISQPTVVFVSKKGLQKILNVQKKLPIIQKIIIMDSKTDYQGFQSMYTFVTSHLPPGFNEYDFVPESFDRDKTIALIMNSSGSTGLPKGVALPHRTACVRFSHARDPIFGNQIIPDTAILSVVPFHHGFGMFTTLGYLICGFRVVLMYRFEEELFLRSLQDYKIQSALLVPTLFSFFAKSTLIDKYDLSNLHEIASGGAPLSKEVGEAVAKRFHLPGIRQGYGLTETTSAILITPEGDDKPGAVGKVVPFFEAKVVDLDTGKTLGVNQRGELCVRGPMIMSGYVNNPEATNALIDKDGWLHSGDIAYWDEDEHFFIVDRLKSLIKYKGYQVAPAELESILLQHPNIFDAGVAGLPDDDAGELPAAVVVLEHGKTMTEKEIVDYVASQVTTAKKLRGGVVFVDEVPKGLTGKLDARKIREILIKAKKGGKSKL
A549 tox-2: A549 cytotoxicity, Nrf2 inhibitor counterscreen | AID 720523 | hit rate 2% among 1,400 | shares compounds with Nrf2 inh | Potency, µM (titrated, usually from 46.1 µM), hits mostly inhibitors | A549 ARE-Fluc cells, cytotoxicity counterscreen;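 further: cells exposed to compounds for 18 to 24 hours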
ARE-Fluc inh: confirmation of Nrf2 inhibitors in A549 ARE reporter cells. shares compounds with Nrf2 inh. Potency, µM (titrated, usually from 46.1 µM), hits mostly inhibitors. AID 720524. hit rate 74% among 1,400. A549 ARE-firefly luciferase reporter, luminescence; further: nearly all actives have a fitted effect of over 65% in size
A number is an active result; 0 = inactive; ? = inconclusive; - = no result shown; [ ] = another dose, or the depositor's remark. The call rests on the fitted dose curve; in most records, active means well fitted curve in the direction sought with a large enough effect; inconclusive means small, poorly fitted or top-dose-only effect, or another doubt; inactive means no such curve, though single readings can be large; an effect the other way counts as inactive or inconclusive.

SMILES	GALK inh	A549 tox-1	Nrf2 ARE act	Nrf2 inh	TrxR1 substrate	rTrxR1 inhibitor	FLuc enzyme inh	A549 tox-2	ARE-Fluc inh
COc1cc2c(NC3CCN(C(C)C)CC3)nc(N3CCCN(C)CC3)nc2cc1OCCOCCN(C)C	-	-	-	-	0	?	0	0	6.5µM
O=C(C[n+]1cccc(I)c1)c1ccc(F)cc1	-	-	-	-	0	0	-	-	-
Cc1ccc(C(C)C)c(OCC(=O)Nc2ccc(-c3nc4ncccc4o3)cc2C)c1	-	0	0	0	0	0	-	-	-
O=C(C1CCN(c2nc3ccccc3[nH]2)CC1)N1CCN(c2cccc(Cl)c2)CC1	-	0	0	-	0	0	-	-	-
NCCCN(Cc1ccc(Cl)c(Cl)c1)c1ccc(Br)cn1	-	0	-	0	0	0	-	-	-
CC(CCCC(C)(C)O)NC(=O)c1cc(COc2ccc3ncccc3c2)on1 (configuration not stated)	0	?	0	5.2µM	0	0	0	0	6.5µM
CCc1ccc(NC(=O)C2CCN(S(=O)(=O)c3cccs3)CC2)cc1	0	0	0	3.66µM	0	0	0	0	9.2µM
O=C(c1ccc(Br)cc1)N1CCN(CCc2ccncc2)CC1	-	0	0	0	0	0	-	-	-
Cc1ccc(N(CC(=O)Nc2ccc(C)c(F)c2)S(=O)(=O)c2c(C)n[nH]c2C)cc1	-	0	0	0	0	0	-	-	-
CC(=O)OCC(=O)C1(O)CCC2C3CC(F)C4=CC(=O)CCC4(C)C3C(O)CC21C (configuration not stated)	-	0	0	0.0651µM	0[2.29 µM]	0[2.29 µM]	0	0	0.0184µM
COc1ccc(S(=O)(=O)NCC(c2ccco2)N2CCOCC2)cc1OC (configuration not stated)	-	0	0	-	0	0	-	-	-
O=C(COc1ccc(F)cc1)Nc1cccc(OCc2cc(=O)n3ccccc3n2)c1	-	0	0	-	0	0	-	-	-
COC(=O)C1(C)NC(c2ccc(Cl)cc2)C2C(=O)N(c3ccccc3)C(=O)C21 (configuration not stated)	0	0	0	?	0	0	-	-	-
COc1cc2ccnc(Cc3cccc(OC)c3OC)c2cc1OC	0	0	0	3.7µM	0	0	0	0	16µM
CCCCCCN1CC(O)=C(c2ccccc2)C1=N	0	0	0	-	0	0	-	-	-
C=CCSc1nnc(NC(=O)c2nc(SCC)ncc2Cl)s1	0	0	0	?	0	0	-	-	-
COc1ccc2[nH]c3c(C)c4ccncc4c(C)c3c2c1	-	?	0	8.2µM	0	0	0	?	2.59µM
CC(=O)Nc1ccc(NC(=O)CN(c2ccc(C34CC5CC(CC(C5)C3)C4)cc2)S(C)(=O)=O)cc1	0	0	0	0	0	0	-	-	-
CCCCn1c2c(c(=N)c3c1CCC3)CCC2	0	0	0	2.6µM	0	0	0	0	6.5µM
Cc1ccc(S(=O)(=O)N(Cc2ccccc2)c2ccccc2C(=O)NCc2ccco2)cc1	0	?	0	5.2µM	0	0	0	0	0
CC1CC2(C)C(=CC1=O)CCC1C2C(O)CC2(C)C1CCC2(O)C(=O)CO (configuration not stated)	-	0	0	0.116µM	0	0	0	0	0.184µM
Cc1ccc(S(=O)(=O)N2C[C@@H]3CCCC[C@@H]3[C@@H](C)[C@H]2c2cn(Cc3ccccc3)c3ccccc23)cc1	-	0	0	1.8µM	0	0	0	0	2.9µM
O=C(NC1CCCCC1)c1ccc2ccccc2c1	-	-	0	-	-	-	-	-	-
CN(C)S(=O)(=O)c1ccc(C(=O)Nc2cccnc2)cc1	0	0	0	-	0	0	-	-	-
